# Experimental data from PubChem BioAssay.
# Active and inactive are the calls of the source. Unless noted, no rule for the calls is given here.
# Experiments:
# [1] = anti-His antibody binders, primary screen, artefact control for SMM control protein annotation, biochemical, small-molecule microarray, 635 nm fluorescence (AID 1128); conditions: anti-His Alexa647 antibody binding, higher = more signal;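 also: score merges feature fluorescence with signal-to-noise for each printed compound spot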
# [2] = test system: Human papillomavirus type 1a E7 protein (residues 1-88); assay: HPV1a E7 small-molecule binders, primary screen, biochemical, small-molecule microarray, residues 1-88, 635 nm (AID 1129); conditions: small-molecule microarray binding, fluorescence 635 nm; higher = more signal
# [3] = target: Focal adhesion kinase 1 (Homo sapiens) (UniProt Q05397); assay: small-molecule microarray binders of FAK, primary screen, biochemical, 635/667 nm fluorescence, BSA, DTT (AID 1130); conditions: PTK2 binding, 635 nm fluorescence, higher = more signal;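 also: composite of spot emission at 667 nm and signal to noise over triplicate slides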
# [4] = test system: Fibrinogen (Alexa647-labelled); assay: fibrinogen binders on compound microarrays, profiling panel, artefact control for SMM control-protein annotation, biochemical, small-molecule microarray, 635/667 nm fluorescence (AID 1131); conditions: fibrinogen-A647 binding fluorescence, higher = more signal;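 also: z-score merges 667 nm fluorescence with per-spot signal-to-noise over triplicate slides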
# [5] = target: Follistatin (Homo sapiens) (UniProt P19883); assay: follistatin binders on small-molecule microarrays, primary screen, biochemical, small-molecule microarray, 635/667 nm fluorescence (AID 1132); conditions: FST binding, 635 nm fluorescence, higher = more signal
# [6] = target: Fibroblast growth factor 2 (Homo sapiens) (UniProt P09038); assay: FGF2 binders on small-molecule microarrays, primary screen, biochemical, small-molecule microarray, 635/667 nm fluorescence (AID 1133); conditions: small-molecule microarray binding, FGF2, fluorescence 635/667; higher = more signal
# [7] = mitochondrial membrane potential change in A549 cells, profiling panel, cell-based, JC-1 fluorescence, basal, 24 h, 100 nL (AID 1138); conditions: higher = more signal;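 also: A549 lung adenocarcinoma cells under basal conditions with no added stimulus; test concentration not given here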
# Lefty1 = Lefty1 binders on small-molecule microarrays, primary screen, biochemical, small-molecule microarray, 635/667 nm fluorescence (AID 1139); conditions: small-molecule microarray binding, fluorescence 635/667; higher = more signal
# [8] = test system: wheat germ agglutinin (Triticum aestivum), Alexa647-labelled; assay: wheat germ agglutinin binders on compound microarrays, profiling panel, artefact control for SMM control-protein annotation, biochemical, small-molecule microarray, 635/667 nm fluorescence (AID 1140); conditions: WGA-A647 binding, 635 nm fluorescence, higher = more signal;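 also: score merges 667 nm feature emission with signal to noise over triplicate slides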
# [9] = target: Luciferin 4-monooxygenase (Photinus pyralis) (UniProt P08659); assay: firefly luciferase enzyme inhibitors, primary screen, biochemical, luminescence, purified enzyme, 2006 set (AID 1141); conditions: SteadyGlo luminescence, 30 min, higher = more signal, called active from +8 up or from −8 down;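 also: cell-free assay with purified firefly luciferase at 100 ng per well in PBS; test concentration not given here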
# [10] = test system: Wnt5a (protein binding on small-molecule microarray); assay: Wnt5a binders on small-molecule microarray, primary screen, biophysical, 635/667 nm fluorescence (AID 1142); conditions: 635 nm fluorescence, higher = more signal;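 also: fluorescence read at 667 nm with signal to noise per printed feature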
# [11] = cell viability in Huh7 cells, primary screen, cytotoxicity control for HCV replication inhibitor project, CellTiter-Glo luminescence, basal, 48 h (AID 1143); conditions: Huh7 HCV replicon, higher = more signal, called active from +8 up or from −8 down;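 also: Huh7 hepatoma cells carrying a hepatitis C replication reporter with no stimulus; test concentration not given here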
# [12] = P. aeruginosa biofilm formation inhibitors, primary screen, PAO1 strain, BacTiter-Glo luminescence, LB-PBS (AID 1144); conditions: 12 h, higher = more signal
# [13] = CREB reporter modulators without forskolin, primary screen, cell-based, PC12, CRE-LacZ reporter, unstimulated (AID 1145); conditions: no forskolin, luminescence, 4.5 h, higher = more signal, called active from +8 up or from −8 down
# [14] = CREB reporter modulators under forskolin, primary screen, cell-based, PC12, CRE-LacZ reporter, forskolin-stimulated (AID 1146); conditions: luminescence, 4.5 h, higher = more signal, called active from +8 up or from −8 down;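 also: PC12 cells with 6xCRE LacZ reporter stimulated by forskolin 10 µM; beta-galactosidase reporter signal reflecting CREB driven transcription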
# [15] = target: Streptavidin (Streptomyces avidinii) (UniProt P22629); assay: streptavidin binders on small-molecule microarray, primary screen, artefact control for SMM compound annotation, biophysical, 635/667 nm fluorescence (AID 1147); conditions: streptavidin binding, higher = more signal;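 also: signal reflects streptavidin binding to arrayed compounds as a control protein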
# [16] = small-molecule binders of probe aInhba, primary screen, biochemical, small-molecule microarray, 635/667 nm fluorescence (AID 1148); conditions: higher = more signal;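 also: score merges 667nm spot fluorescence with signal-to-noise for antibody binding to printed compounds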
# Torsin-1A (Homo sapiens) [17] = target: Torsin-1A (Homo sapiens) (UniProt O14656); assay: torsin A binders from cell lysate, primary screen, small-molecule microarray, wild-type, 635/667 nm (AID 1149); conditions: COS7 hTOR1A-WT lysate, 635 nm fluorescence, higher = more signal
# Torsin-1A (Homo sapiens) [18] = target: Torsin-1A (Homo sapiens) (UniProt O14656); assay: small-molecule binders of mutant TOR1A in lysate, primary screen, cell lysate, small-molecule microarray, COS7 lysate, 635/667 nm fluorescence (AID 1150); conditions: COS7 hTOR1A mutant lysate, 635 nm fluorescence, higher = more signal;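 also: score pools 667 nm emission and signal to noise measuring lysate protein binding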
# [19] = test system: Sonic hedgehog protein (Shh); assay: small-molecule binders of Shh protein, primary screen, biochemical, small-molecule microarray, 635/667 nm fluorescence (AID 1151); conditions: small-molecule microarray binding, 635 nm fluorescence; higher = more signal;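 also: Shh protein binding to compounds spotted on small-molecule microarray slides; score combines spot fluorescence intensity with signal-to-noise across triplicate slides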
# Luciferin 4-monooxygenase (Photinus pyralis), sequence (P08659 whole entry, looked up): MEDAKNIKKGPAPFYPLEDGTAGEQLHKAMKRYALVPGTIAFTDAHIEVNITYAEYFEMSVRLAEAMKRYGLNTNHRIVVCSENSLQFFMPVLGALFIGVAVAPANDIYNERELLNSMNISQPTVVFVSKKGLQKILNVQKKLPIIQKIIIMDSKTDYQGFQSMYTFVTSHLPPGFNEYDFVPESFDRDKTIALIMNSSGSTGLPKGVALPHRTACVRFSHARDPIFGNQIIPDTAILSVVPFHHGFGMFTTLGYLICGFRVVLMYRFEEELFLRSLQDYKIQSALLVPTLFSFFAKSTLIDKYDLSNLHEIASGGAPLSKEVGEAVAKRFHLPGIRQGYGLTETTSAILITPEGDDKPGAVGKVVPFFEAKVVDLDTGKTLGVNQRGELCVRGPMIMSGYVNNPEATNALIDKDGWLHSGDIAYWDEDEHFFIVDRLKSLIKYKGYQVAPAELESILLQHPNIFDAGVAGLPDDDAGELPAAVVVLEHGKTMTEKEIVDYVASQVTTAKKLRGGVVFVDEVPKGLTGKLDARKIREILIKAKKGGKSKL
# Follistatin (Homo sapiens), sequence (P19883 whole entry, looked up): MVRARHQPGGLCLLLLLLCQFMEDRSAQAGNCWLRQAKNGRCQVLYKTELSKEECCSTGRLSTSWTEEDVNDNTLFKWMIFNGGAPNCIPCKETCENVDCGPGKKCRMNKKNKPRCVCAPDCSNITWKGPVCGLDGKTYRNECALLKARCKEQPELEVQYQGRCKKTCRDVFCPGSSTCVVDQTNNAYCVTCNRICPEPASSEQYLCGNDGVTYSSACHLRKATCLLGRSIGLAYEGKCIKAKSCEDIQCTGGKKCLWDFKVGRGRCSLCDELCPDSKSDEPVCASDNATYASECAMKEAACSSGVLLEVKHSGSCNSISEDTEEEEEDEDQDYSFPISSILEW
# Torsin-1A (Homo sapiens), sequence (O14656 whole entry, looked up): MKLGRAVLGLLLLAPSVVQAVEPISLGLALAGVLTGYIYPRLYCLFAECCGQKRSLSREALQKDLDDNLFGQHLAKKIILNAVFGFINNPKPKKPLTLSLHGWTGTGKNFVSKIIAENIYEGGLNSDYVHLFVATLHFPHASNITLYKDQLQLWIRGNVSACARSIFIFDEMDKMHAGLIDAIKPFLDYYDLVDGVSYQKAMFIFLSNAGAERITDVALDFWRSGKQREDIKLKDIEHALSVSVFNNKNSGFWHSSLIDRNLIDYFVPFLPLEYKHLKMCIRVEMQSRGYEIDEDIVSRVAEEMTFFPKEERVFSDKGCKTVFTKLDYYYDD
# Focal adhesion kinase 1 (Homo sapiens), sequence (Q05397 whole entry, looked up): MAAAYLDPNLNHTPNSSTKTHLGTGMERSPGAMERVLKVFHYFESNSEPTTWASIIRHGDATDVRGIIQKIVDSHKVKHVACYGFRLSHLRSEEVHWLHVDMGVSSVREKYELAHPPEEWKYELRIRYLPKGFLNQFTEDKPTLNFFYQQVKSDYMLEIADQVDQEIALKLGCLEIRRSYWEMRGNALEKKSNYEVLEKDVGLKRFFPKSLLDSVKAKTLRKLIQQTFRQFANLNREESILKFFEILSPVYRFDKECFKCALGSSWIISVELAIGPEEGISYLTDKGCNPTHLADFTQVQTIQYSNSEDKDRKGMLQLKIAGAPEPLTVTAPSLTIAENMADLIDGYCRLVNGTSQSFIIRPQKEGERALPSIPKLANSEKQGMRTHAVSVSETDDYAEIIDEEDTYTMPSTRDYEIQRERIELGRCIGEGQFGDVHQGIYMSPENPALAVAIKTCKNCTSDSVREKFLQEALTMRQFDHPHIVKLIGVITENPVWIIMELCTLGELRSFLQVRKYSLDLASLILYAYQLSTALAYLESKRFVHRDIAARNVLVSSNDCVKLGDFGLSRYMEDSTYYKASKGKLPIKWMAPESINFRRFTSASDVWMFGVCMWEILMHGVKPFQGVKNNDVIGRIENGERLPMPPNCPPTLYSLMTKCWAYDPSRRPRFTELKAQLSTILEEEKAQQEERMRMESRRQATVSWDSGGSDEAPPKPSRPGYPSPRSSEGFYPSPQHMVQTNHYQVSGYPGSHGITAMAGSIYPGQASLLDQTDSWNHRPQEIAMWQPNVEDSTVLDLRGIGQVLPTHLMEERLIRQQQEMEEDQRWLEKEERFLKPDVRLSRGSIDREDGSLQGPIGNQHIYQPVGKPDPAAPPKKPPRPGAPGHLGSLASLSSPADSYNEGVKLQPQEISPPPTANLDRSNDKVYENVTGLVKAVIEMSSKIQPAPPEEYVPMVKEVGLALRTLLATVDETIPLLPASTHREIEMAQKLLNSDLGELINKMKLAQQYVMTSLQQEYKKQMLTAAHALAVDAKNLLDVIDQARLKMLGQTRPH
# Streptavidin (Streptomyces avidinii), sequence (P22629 whole entry, looked up): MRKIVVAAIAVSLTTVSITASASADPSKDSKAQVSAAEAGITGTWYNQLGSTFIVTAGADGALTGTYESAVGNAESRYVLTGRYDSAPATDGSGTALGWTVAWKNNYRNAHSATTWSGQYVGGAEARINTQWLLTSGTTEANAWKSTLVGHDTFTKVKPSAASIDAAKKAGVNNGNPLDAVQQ
# Fibroblast growth factor 2 (Homo sapiens), sequence (P09038 whole entry, looked up): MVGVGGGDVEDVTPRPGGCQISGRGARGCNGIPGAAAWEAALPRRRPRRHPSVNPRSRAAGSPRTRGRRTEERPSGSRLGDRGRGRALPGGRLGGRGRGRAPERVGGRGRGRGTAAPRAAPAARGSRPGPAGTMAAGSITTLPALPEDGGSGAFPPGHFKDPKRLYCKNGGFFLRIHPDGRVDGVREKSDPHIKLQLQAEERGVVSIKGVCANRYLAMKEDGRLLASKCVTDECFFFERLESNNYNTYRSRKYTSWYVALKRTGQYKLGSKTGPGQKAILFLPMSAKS
Compound,composite z-score [1],composite z-score [2],composite z-score [3],composite z-score [4],composite z-score [5],composite z-score [6],z-score [7],composite z-score (Lefty1),composite z-score [8],z-score [9],composite z-score [10],z-score [11],z-score [12],z-score [13],z-score [14],composite z-score [15],composite z-score [16],composite z-score (Torsin-1A (Homo sapiens) [17]),composite z-score (Torsin-1A (Homo sapiens) [18]),composite z-score [19]
CC(C)(C)OC(=O)CC[C@]1(C(N)=O)N=C(c2ccc(OCCCO)cc2)O[C@H]1c1ccccc1CN=[N+]=[N-],3.93,1.15,0.291,0.878,0.421,1.44,0.187,-0.512,0.668,-4.65 (inactive),0.602,0.268 (inactive),0.201 (inactive),1.04 (inactive),-0.671 (inactive),2,0.355,1.57,1.1,-0.336
Cc1ccccc1C(O)C1C=CC2C(=O)N(c3ccccc3)C(=O)C2N1Nc1ccccc1F (stereo not given),2.08,1.22,0.622,1.06,1.01,0.624,-0.932,-0.245,1.15,-0.782 (inactive),0.0624,0.198 (inactive),-0.626 (inactive),-1.09 (inactive),-0.283 (inactive),1.14,0.0569,0.575,1.25,-0.255
Cc1ccc(S[C@]2(C(=O)NCC(F)(F)F)CC(=O)N(C3CCCCC3)[C@@H]2c2ccc(CO)cc2)cc1,1.12,0.408,-0.35,-0.0988,-0.16,-0.257,2.02,-0.583,0.235,-0.0377 (inactive),0.0911,-1.09 (inactive),0.12 (inactive),-0.529 (inactive),-0.147 (inactive),-0.777,-0.176,0.118,1.06,-0.121
COC(=O)[C@@]1(Cc2ccc(OC)cc2)[C@H]2c3cc(C(=O)N4CCCC4)n(CCc4ccc(OC)c(Br)c4)c3C[C@H]2CN1C(=O)c1ccccc1,1.66,1.16,0.946,0.406,-0.533,-0.381,0.914,-1.13,0.345,0.626 (inactive),-0.0726,-0.0564 (inactive),0.24 (inactive),0.387 (inactive),0.132 (inactive),0.0687,0.195,0.373,0.57,-0.908
C=CCC(OC(C)=O)[C@@H]1[C@@H](N(Cc2cc3ccccc3o2)C(=O)c2ccc(-c3ccccc3)cc2)c2cc(OCCCO)ccc2N1C(=O)c1ccc2ccccc2n1 (stereo not given in full),-0.492,-1.42,0.202,-0.858,0.313,-0.171,1.71,-0.194,-0.0535,-0.847 (inactive),-0.202,0.214 (inactive),-0.115 (inactive),2.46 (inactive),-0.531 (inactive),0.378,0.0228,0.179,0.165,0.135
NCCCC[C@@H]1NC(=O)[C@H]2C[C@@H](C(=O)NCc3ccc(F)cc3)[C@@H](c3ccc(O)cc3)N2C1=O,2.05,0.969,-0.145,0.165,1.32,1.32,-0.724,0.296,1.2,0.242 (inactive),-0.0979,0.12 (inactive),-0.0714 (inactive),0.143 (inactive),0.421 (inactive),0.829,0.0963,1.18,2.58,1.11
COc1ccccc1CN1C(=O)c2ccccc2[C@@H](C(=O)NCCCN(C)C)[C@@H]1c1ccc(CO)cc1,0.802,0.232,-0.492,-0.741,0.104,0.303,2.1,0.409,0.131,0.731 (inactive),0.0968,-2.77 (inactive),-1.58 (inactive),0.531 (inactive),-0.744 (inactive),-0.523,0.0028,-0.236,-0.0195,-0.0791
C=CC[C@]1(C(=O)OC)N=C(c2ccc(OCCCO)cc2)O[C@H]1c1ccccc1N=[N+]=[N-],3.65,1.21,1.01,0.266,1.43,1.78,-0.674,1.12,0.291,-11 (active),1.2,-3.62 (inactive),-1.04 (inactive),0.171 (inactive),-2.05 (inactive),0.126,0.707,0.662,1,1.68
C[N+](C)(C)CCCCCCNC(=O)[C@H]1C[C@H]2C(=O)NCC(=O)N2[C@H]1c1cccc(OCCO)c1,3.03,0.283,-0.27,0.0104,1.13,1.63,-0.883,1.6,0.273,-0.0987 (inactive),-0.196,-0.103 (inactive),0.052 (inactive),-0.675 (inactive),-0.487 (inactive),-0.518,-0.14,1.1,0.781,2.17
CO[C@H]1O[C@H](CO)[C@@H](OC(=O)Nc2ccccc2)[C@@H]2OC(=O)[C@H](Cc3ccccc3)C/C=C/C[C@@H](Cc3ccccc3)C(=O)O[C@@H]12,2.3,1.13,0.473,0.718,1.29,1.74,2.27,1.33,0.588,-0.617 (inactive),0.399,-3.81 (inactive),-0.805 (inactive),0.512 (inactive),-1.36 (inactive),0.564,-0.0762,0.527,0.348,1.62
CCCC=C(CCC)[C@@H](NS(=O)(=O)c1ccc(Cl)cc1)c1ccccc1,1.12,-0.382,0.884,0.522,-0.883,-0.919,-0.576,-1.17,0.303,1.8 (inactive),0.0207,-2.29 (inactive),-0.527 (inactive),0.197 (inactive),0.261 (inactive),0.489,0.0807,-0.721,-0.292,-1.12
